The text below walks through data of PubChem BioAssay (NCI).

Test systems include K-562 leukemia; MALME-3M melanoma; MDA-MB-231 breast; RXF 393 renal; SF-268 CNS; SF-295 CNS; SF-539 CNS; UACC-257 melanoma; M14 melanoma; HCT-15 colon; HT29 colon; SNB-75 CNS; SNB-19 CNS; U251 CNS; PC-3 prostate; SK-MEL-5 melanoma; UACC-62 melanoma; SK-MEL-28 melanoma; SK-MEL-2 melanoma; LOX IMVI melanoma.
Assay in all cases: NCI-60 one-dose screen, 48 h (100 = growth as untreated, 0 = no growth, -100 = all killed)
Holding throughout (details): 10 µM unless noted

About 83,000 compounds went through this panel and 20% of them were active in at least one assay; those are over-represented in the sample as a whole.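 The endpoint reported here, percent growth, reads 100 for growth as untreated, 0 for no net growth and -100 for all cells dead.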 A number with no mark means an inactive call. The source made the active and inactive calls. The calls were made as follows: active = growth percent below 10; inactive = the rest.

In the case of `NS(=O)(=O)c1cccc(Nc2nc(SCC(=O)c3ccc([N+](=O)[O-])cc3)nc3ccccc23)c1`, the growth in the test with K-562 leukemia is 19.7%; in the test with MALME-3M melanoma it was 58.6%; in the test on MDA-MB-231 breast, 55.6%; in the test on RXF 393 renal, 57%; in the test with SF-268 CNS it was 54.5%; in the test on SF-295 CNS, 36.8%. Besides, the growth is 52.2% with SF-539 CNS; 88.9% in the test with UACC-257 melanoma; 38.5% in the test on M14 melanoma; 34.5% with HCT-15 colon; 71.2% in the test on HT29 colon; 45.9% in the test on SNB-75 CNS. The growth was 73.7% with SNB-19 CNS; 52.2% in the test with U251 CNS; 24.2% in the test with PC-3 prostate; 7.52% (active) in the test on SK-MEL-5 melanoma; -12.7% (active) with UACC-62 melanoma; 60.3% with SK-MEL-28 melanoma. Besides, the growth with SK-MEL-2 melanoma was 13.2%.

For `CCCC(=O)NC(c1ccc(N(CC)CC)cc1)c1cc(C)c2cccnc2c1O` (stereo unspecified), the growth with K-562 leukemia was 14.6%; in the test on MALME-3M melanoma it was 16%; in the test on MDA-MB-231 breast, 43.9%; in the test on RXF 393 renal, 43.1%; in the test with SF-268 CNS it was 27.6%; in the test on SF-295 CNS it was 17.6%. Besides, the growth in the test on SF-539 CNS was 11.3%; with UACC-257 melanoma, 24.9%; in the test on M14 melanoma, -33% (active); in the test with HCT-15 colon, 29.5%; with HT29 colon, 36.4%; with SNB-75 CNS, 60.4%. Also, the growth in the test with SNB-19 CNS was 25.1%; in the test on U251 CNS it was 25.6%; with PC-3 prostate, 39.3%; in the test with SK-MEL-5 melanoma, -19.8% (active); in the test on UACC-62 melanoma it was 8.31% (active); in the test with SK-MEL-28 melanoma, 29.6%.

As to `Cn1cc(-c2cc(N)n3nc(-c4cn(C)c5ccc(Cl)cc45)cc3n2)c2cc(Cl)ccc21`, the growth was 26.5% in the test on K-562 leukemia; 100% in the test on MALME-3M melanoma; 71.1% in the test with MDA-MB-231 breast; 121% with RXF 393 renal; 78.8% with SF-268 CNS; 95.4% in the test on SF-295 CNS. In addition, the growth with SF-539 CNS is 94.2%; with UACC-257 melanoma, 108%; with M14 melanoma it was 53.4%; in the test with HCT-15 colon, 32.8%; with HT29 colon, -16.5% (active); in the test with SNB-75 CNS, 83.2%. Also, the growth was 99.4% in the test on SNB-19 CNS; -4.82% (active) with U251 CNS; 87.3% with PC-3 prostate; 104% with SK-MEL-5 melanoma; 93.9% in the test on UACC-62 melanoma; 11.3% in the test on LOX IMVI melanoma. Further, the growth was 76.7% in the test with SK-MEL-28 melanoma and 121% in the test with SK-MEL-2 melanoma.

For the molecule `COc1ccc(/C=N/NC(=O)c2[nH]c3ccc(Br)cc3c2-c2ccccc2)s1`, the growth in the test on K-562 leukemia was 10.8%; with MALME-3M melanoma it was 55.5%; with MDA-MB-231 breast it was 3.89% (active); with RXF 393 renal, 80.9%; in the test with SF-268 CNS, 39.7%; in the test on SF-295 CNS it was 15.6%. Besides, the growth with SF-539 CNS is 1.16% (active); with UACC-257 melanoma, 47%; in the test on M14 melanoma it was 6.17% (active); in the test with HCT-15 colon, 12%; in the test with HT29 colon, 0.251% (active); with SNB-75 CNS, 26.4%. In addition, the growth is 30.6% in the test with SNB-19 CNS; 30.2% in the test on U251 CNS; 30.9% in the test on PC-3 prostate; -24.4% (active) in the test on SK-MEL-5 melanoma; 42.4% in the test with UACC-62 melanoma; 63.6% with SK-MEL-28 melanoma. In addition, in the test on SK-MEL-2 melanoma, the growth was 43.9%.

As for `O=C(N/N=C/c1ccco1)c1[nH]c2ccc(Br)cc2c1-c1ccccc1`, the growth in the test on K-562 leukemia was 8.75% (active); in the test on MALME-3M melanoma, 54.9%; with MDA-MB-231 breast it was 6.62% (active); with RXF 393 renal, 62.2%; in the test on SF-268 CNS, 29.9%; with SF-295 CNS, 21.8%. The growth in the test with SF-539 CNS is -15.1% (active); in the test on UACC-257 melanoma, 72.5%; with M14 melanoma, 11.6%; in the test with HCT-15 colon, 10.4%; in the test on HT29 colon, -25.3% (active); with SNB-75 CNS, 31.7%. The growth is 41.4% in the test with SNB-19 CNS; 31.7% in the test with U251 CNS; 30.2% in the test on PC-3 prostate; -16.2% (active) in the test with SK-MEL-5 melanoma; 41.1% with UACC-62 melanoma; 59.9% with SK-MEL-28 melanoma. In the test on SK-MEL-2 melanoma, the growth is 14.4%.

As for `O=C(N/N=C/c1ccc([N+](=O)[O-])s1)c1[nH]c2ccc(Br)cc2c1-c1ccccc1`, the growth in the test with K-562 leukemia is 5.34% (active); in the test with MALME-3M melanoma it was 14.8%; in the test on MDA-MB-231 breast, -24.1% (active); in the test with RXF 393 renal, 39.3%; in the test with SF-268 CNS, 36.4%; in the test on SF-295 CNS, 23.8%. The growth is -21.2% (active) with SF-539 CNS; 58% in the test with UACC-257 melanoma; -34.5% (active) with M14 melanoma; 4.77% (active) in the test on HCT-15 colon; -22.4% (active) with HT29 colon; 26.2% in the test on SNB-75 CNS. Further, the growth with SNB-19 CNS was 27.1%; with U251 CNS, 9.11% (active); in the test on PC-3 prostate it was 26.5%; with SK-MEL-5 melanoma, -76.6% (active); with UACC-62 melanoma it was 17.6%; in the test with SK-MEL-28 melanoma, 38.5%. Moreover, the growth in the test with SK-MEL-2 melanoma was -19.4% (active).

Turning to `CCOC(=O)c1c(Nc2ccccc2)nn2c(N)c(C#N)c(-c3ccc(F)cc3)nc12`, the growth in the test on K-562 leukemia was 52.3%; in the test on MALME-3M melanoma, 91.8%; in the test with MDA-MB-231 breast, 78.6%; in the test with RXF 393 renal it was 84.9%; in the test with SF-268 CNS, 85.6%; in the test with SF-295 CNS, 86.5%. Further, the growth was 88.1% in the test on SF-539 CNS; 101% with UACC-257 melanoma; 91.2% in the test on M14 melanoma; 69.8% in the test with HCT-15 colon; 97% in the test on HT29 colon; 82.4% in the test on SNB-75 CNS. The growth is 94% with SNB-19 CNS; 88.7% with U251 CNS; 80.3% in the test with PC-3 prostate; 88.7% in the test with SK-MEL-5 melanoma; 84.6% in the test with UACC-62 melanoma; 100% in the test on SK-MEL-28 melanoma. Also, the growth with SK-MEL-2 melanoma is 100%.

With `Cn1ccnc1C(=O)/C=C/c1ccc(NC(=O)Nc2ccccc2)cc1`, the growth is 7.81% (active) in the test with K-562 leukemia; 69.6% with MALME-3M melanoma; -2.86% (active) with MDA-MB-231 breast; -5.31% (active) with RXF 393 renal; 3.22% (active) in the test on SF-268 CNS; 3.79% (active) with SF-295 CNS. The growth with SF-539 CNS was -29.5% (active); with UACC-257 melanoma, 80%; in the test on M14 melanoma, 24.8%; in the test with HCT-15 colon, 12.4%; with HT29 colon, 3.3% (active); in the test on SNB-75 CNS it was 17.1%. Moreover, the growth with SNB-19 CNS is 21.8%; with U251 CNS, 2.77% (active); in the test with PC-3 prostate, 37.8%; in the test with SK-MEL-5 melanoma it was 77.9%; in the test with UACC-62 melanoma, 38.5%; in the test with SK-MEL-28 melanoma it was 75.1%.
